The source made the active and inactive calls. Rule for the calls: active = hit-call score of the fitted dose curve at least 0.9, where 1 is the maximum; inactive = score below 0.9.
Read-out: X-box binding protein 1 (XBP1), XBP1 (gene 7494)
Test: LTEA_HepaRG_XBP1: Life Technologies and Expression Analysis (LTEA) Assay for X-box binding protein 1 (XBP1) using HepaRG (AID 2283540)
Settings: mRNA level, 48 h; actives raise or lower the signal
Method: LTEA_HepaRG is a cell based, multiplexed-readout assay that uses HepaRG, a human liver cell line, with measurements taken at 48 hours after chemical dosing on a 96-well plate.LTEA_HepaRG_XBP1 is one of 102 assay component(s) measured in the LTEA HepaRG cell culture assay. It is a marker of Diseases associated with XBP1 including Major Affective Disorder 7 and Bipolar Disorder.Data from the assay component LTEA_HepaRG_XBP1 was analyzed into 1 endpoint. This assay endpoint, LTEA_HepaRG_XBP1, was analyzed with bidirectional fitting relative to DMSO as the negative control and baseline of activity. Using a type of inducible reporter, measures of mRNA induction for gain or loss-of-signal activity can be used to understand regulation of transcription factor activity. To generalize the intended target to other relatable targets, this assay endpoint is annotated to the dna binding intended target family, where the subfamily is basic leucine zipper.
A total of 1060 chemcials from the ToxCast library were tested in eight-point concentration-response experiments. Cell culture and cytotoxicity assays were conducted at Thermo Fisher Scientific's Custom Services facility (Madison, WI). A single lot of human HepaRG cells (Thermo Fisher Scientific, Frederick, MD) was used for the cell culture experiments. 96-well format collagen type I coated plates of human HepaRG cells were prepared using established methods. Briefly, cryopreserved HepaRG cells were thawed, plated at a density of approximately 100,000 cells/well in HepaRG Thaw, Plate, and General Purpose media (HPRG770, Thermo Fisher Scientific), and incubated for 48 hours. 0.5% DMSO was selected as vehicle control to balance the requisite need of DMSO in HepaRG cultures to maintain differentiation (for example, baseline metabolism, proportions of hepatocytes vs. cholangiocytes), while enabling further hepatic receptor pathway activation (for example, PXR and CAR) in response to chemical exposure. 48 hours after plating, the culture medium was replaced with HepaRG Serum-Free Incudtion Media. Cells were exposed to each test chemical in duplicate and maintained in CO2 incubators for another 48 hours. Chemical plates were thawed to room temperature and 200x concentrations of treatment groups were prepared. 8-point conentration-reponse curves were made with the highest exposure at 100 uM, followed by half-log dilutions, all in 0.5% DMSO. Each test plate contained variouse controls, induction positive controls (1mM phenobarbital), cytotoxicity positive controls ([…] aflatoxin B1), vehicle controls (0.5% DMSO), and total lysis controls (0.5% DMSO). Cell morphology images were taken using an Essen IncuCyte FLR automated microscope, with six 96-well plates imaged in about 24 minutes. Images were captured and exported and JPEG files. Spent culture media was transfered to black-well plates for the LDH assay, and remaining media was sorted at -80 C for later use. Cells were treated with RLT buffer and frozen until shipped for gene expression analysis. Total RNA was isolated from the cell suspension in 75 uL of Buffer RLT (Qiagen, Germantown, MD 20874) by Quintiles/Expression Analysis (Durham, NC) using a custom isolation procedure. Total RNA from each plate well was transferred to a preamplification plate. Fluidigm's 96.96 Dynamic ArrayTM (Fluidigm, Amsterdam, the Netherlands) technology was used for gene expression analyses by quantitative reverse transcription polymerase chain reaction (qRT-PCR, performed by Quintiles/Expression Analysis, Durham, NC)89. Standard TaqManTM Assays (Applied Biosystems/ThermoFisher Scientific, Foster City, CA) were used to assess the expression of 93 genes selected based on their selectivity and sensitivity to important hepatic receptors known to be modulated by environmental chemicals; importance in human hepatocyte functionality; and hepatotoxicity. […]

Structure (SMILES) | outcome | AC50
O=c1c(-c2ccc(O)cc2)coc2cc(O)ccc12 | inactive | 
O=C(OCCOCCOC(=O)c1ccccc1)c1ccccc1 | inactive | 
CC(O)CO (stereo not given) | inactive | 
C=C(C)C(=O)OCCC(F)(F)C(F)(F)C(F)(F)C(F)(F)C(F)(F)C(F)(F)F | inactive | 
NC(=O)N(O)[C@@H]1C=C[C@H](Oc2cccc(Oc3ccc(F)cc3)c2)C1 |  | 28.2 µM (active)
CCOC(=O)CC(O)(CC(=O)OCC)C(=O)OCC | inactive | 
CCCOC(=O)c1ccc(O)cc1 | inactive | 
CC(C)(C)c1ccc(O)c(C(C)(C)C)c1 | inactive | 
CCN(CC)CCNc1ccc(CNC=O)c2sc3ccc(OC)cc3c(=O)c12 |  | 30.6 µM (active)
OC1CCC(C2CCCCC2)CC1 (stereo not given) | inactive | 
CC(=O)CC(C)(C)O | inactive | 
Nc1cccc2c(N)cccc12 | inactive | 
NC(=O)N1C(=O)C(C(=O)c2cc(Cl)cs2)c2cc(F)c(Cl)cc21 (stereo not given) |  | 12.9 µM (active)
CC1=C(/C=C/C(C)=C/C=C/C(C)=C/C(=O)O)C(C)(C)CCC1 | inactive | 
CC(C)(C)CC(C)(C)c1ccc(O)c(-n2nc3ccccc3n2)c1 | inactive | 
COCC(C)OCC(C)O (stereo not given) |  | 50 µM (active)
CCCOc1sc(C(=O)N2CCC(c3cc(CN)ccc3F)CC2)c(C)c1Br | inactive | 
O=C(O)c1ccccc1C(c1ccc(O)cc1)c1ccc(O)cc1 | inactive | 
CCCCCCCCC(=O)O | inactive | 
CCC(C)(C)C1CCC(O)CC1 (stereo not given) | inactive | 

Structure (SMILES) | outcome | AC50
CC(=O)NC1(c2cccc(F)c2)CCN(CC[C@@]2(c3ccc(Cl)c(Cl)c3)CN(c3ccccc3)C(=O)CO2)CC1 | inactive | 
CC(C)(C)c1cc(C(C)(C)C)c(O)c(C(C)(C)C)c1 | inactive | 
Cc1cc(CCN2CCN(c3nsc4ccccc34)CC2)cc2c1NC(=O)CC2(C)C | inactive | 
CC(C)(C)c1cccc(C(C)(C)C)c1O | inactive | 
CCCCCCCCOC(=O)CCCCCCCCC(=O)OCCCCCCCC | inactive | 
C[C@@H]1C[C@H]2[C@@H]3CCC4=CC(=O)C=C[C@]4(C)[C@@]3(F)[C@@H](O)C[C@]2(C)[C@@]1(O)C(=O)COP(=O)(O)O | inactive | 
C#C[C@]1(O)CC[C@H]2[C@@H]3CCC4=CC(=O)CC[C@@H]4[C@H]3CC[C@@]21C | inactive | 
c1ccc2c(c1)ccc1ccccc12 | inactive | 
CCC(=C(c1ccc(O)cc1)c1ccc(OCCN(C)C)cc1)c1ccccc1 | inactive | 
OCCC(F)(F)C(F)(F)C(F)(F)C(F)(F)C(F)(F)C(F)(F)C(F)(F)C(F)(F)F | inactive | 
O=[N+]([O-])c1ccc(O)cc1 | inactive | 
CC(C)CCCCCCOC(=O)CCCCC(=O)OCCCCCCC(C)C | inactive | 
COCC(C)O (stereo not given) | inactive | 
CC[C@H](c1ccc(O)cc1)[C@@H](CC)c1ccc(O)cc1 |  | 85.6 µM (active)
CN1CCN(c2ccccc2/C=C2\SCCN(c3ccc(Cl)c(Cl)c3)C2=O)CC1 | inactive | 
OC1CCCCC1 | inactive | 
Cc1cc(C)c(O)c(C)c1 | inactive | 
CCCCOCCO | inactive | 
Oc1cc2ccccc2c2ccccc12 | inactive | 
CC[C@H](C)[C@@H](C(=O)O)n1sc2ccccc2c1=O | inactive | 
